# Measured values reported in PMC5836133, “The intracellular immune receptor Rx1 regulates the DNA-binding activity of a Golden2-like transcription factor”.
# Over roughly 16,000 sequences, “e-score” has its median near -0.044; the highest 2% begin near 0.38. This excerpt belongs to a sample that is enriched for the highest values.
# Target: T1, GST-NbGlk1(82-244) (Nicotiana benthamiana)
# T1 chain: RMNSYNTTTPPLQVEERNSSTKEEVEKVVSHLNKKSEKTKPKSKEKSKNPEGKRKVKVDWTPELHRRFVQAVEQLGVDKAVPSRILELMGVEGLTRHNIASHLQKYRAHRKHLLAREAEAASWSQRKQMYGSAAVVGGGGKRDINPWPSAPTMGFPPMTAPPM
# Test: protein-binding microarray; NbGlk1 is a Golden2-like transcription factor of Nicotiana benthamiana; high values mean tight binding
# Conditions: protein: recombinant; tags: GST (pTH6838); dsDNA, one strand shown
row,Sequence,binding signal [E-score]
1,AATCTGAG,0.415 ± 0.0436
2,AATCGAAC,0.213 ± 0.0388
3,ATTACATG,0.293 ± 0.0579
4,AATTTCAT,0.238 ± 0.0823
5,AATATCCG,0.426 ± 0.013
6,ATTCGAAT,0.221 ± 0.203
7,ATCTCACG,0.2 ± 0.0565
8,ACGATCTA,0.252 ± 0.0264
9,AAAATCGT,0.39 ± 0.0061
10,AATACGAT,0.294 ± 0.0273
11,AATCTATG,0.38 ± 0.0331
12,ATTCTAAA,0.221 ± 0.0153
13,AATCGAAG,0.285 ± 0.0157
14,AAATCGCC,0.322 ± 0.0236
15,AAGATCGT,0.291 ± 0.0157
16,ATTCTGCA,0.266 ± 0.0788
17,AACGAAAT,0.344 ± 0.0502
18,ATCTAAGA,0.26 ± 0.0102
19,AAAATCCC,0.41 ± 0.0189
20,AACTGATT,0.296 ± 0.0177
21,ATCTCAAG,0.256 ± 0.0583
22,AGCGAGAT,0.269 ± 0.0866

row,Sequence,binding signal [E-score]
1,AATATCGG,0.371 ± 0.0225
2,AGATCGTG,0.339 ± 0.0193
3,ATCTGTTG,0.301 ± 0.07
4,ATCTAATC,0.331 ± 0.07
5,ATCTACTA,0.341 ± 0.0266
6,ATTTGCAC,0.305 ± 0.0821
7,AATAGATT,0.406 ± 0.0231
8,AGATTCCT,0.4552 ± 0.00311
9,AAAGATAT,0.342 ± 0.0309
10,AAATATCC,0.42 ± 0.011
11,AGAAAATC,0.4794 ± 0.0015
12,CACGATCG,0.23 ± 0.0866
13,ATCCTAAC,0.254 ± 0.069
14,ATATTGCG,0.328 ± 0.0285
15,AAATCGTA,0.373 ± 0.0227
16,CAATCTCG,0.404 ± 0.00662
17,ATATGCTG,0.258 ± 0.0732
18,AAAATATC,0.406 ± 0.00752
19,ATCTTATC,0.288 ± 0.0568
20,AAATTACA,0.281 ± 0.0554
21,ACGGGGAT,0.214 ± 0.115
22,AATAAATC,0.253 ± 0.0219

row,Sequence,binding signal [E-score]
1,AATTTAAA,0.226 ± 0.0725
2,ATATTCCC,0.393 ± 0.0225
3,AGCAAGAT,0.309 ± 0.0213
4,AAAAGATT,0.388 ± 0.0102
5,ATCTGCGC,0.317 ± 0.0626
6,ATCTGATC,0.329 ± 0.0755
7,ACAGATTA,0.362 ± 0.0124
8,ATGCAATC,0.4516 ± 0.0024
9,AAAATCAA,0.334 ± 0.0377
10,ATGATATG,0.251 ± 0.0218
11,ATAACGAT,0.216 ± 0.0183
12,ACATATCA,0.216 ± 0.0561
13,CAAATATG,0.212 ± 0.061
14,AGCAGAAT,0.255 ± 0.0466
15,AATAATCT,0.276 ± 0.0304
16,AATTCTCT,0.225 ± 0.0473
17,CACAATCG,0.268 ± 0.00572
18,AATCCGAC,0.375 ± 0.0477
19,AATATCAT,0.282 ± 0.0333
20,AAGATTCC,0.46 ± 0.0101
21,ATATTCGA,0.293 ± 0.0238
22,CAATCGGA,0.227 ± 0.013

row,Sequence,binding signal [E-score]
1,ATTGCCCC,0.205 ± 0.0299
2,ATATAGAT,0.352 ± 0.0482
3,AGGATTAT,0.31 ± 0.0692
4,ATCTGTGA,0.344 ± 0.0977
5,AGATCTGC,0.411 ± 0.029
6,ATCTTAGC,0.246 ± 0.0788
7,CAATCAAA,0.214 ± 0.036
8,ATTTCGTC,0.303 ± 0.0104
9,CAGAGATC,0.312 ± 0.0606
10,AAATCACA,0.349 ± 0.00405
11,AAGTAGAT,0.216 ± 0.0697
12,ATCTCGAC,0.34 ± 0.0977
13,ATATCGTC,0.328 ± 0.0135
14,ATTTCGCA,0.279 ± 0.0966
15,ATATAACA,0.214 ± 0.0677
16,AAATCCCC,0.368 ± 0.0151
17,ATATCTCG,0.435 ± 0.0109
18,AGGGATTC,0.359 ± 0.0107
19,ACTGAGAT,0.247 ± 0.0201
20,AGATCCTC,0.387 ± 0.0145
